Data: PubChem BioAssay AID1159580 (chemical genetic matrix, 2015)
“And” between values parts separate entries of the source, which are not always exact repeats. Equal entries are not always repeated. The whole screen tested about 5,500 compounds, of which about 2,000 (36%) were called active. Roughly 18% stayed inconclusive and do not appear here. No stated cut-off is given here; in the data, active means normalized growth mostly below about 0.91 (no sharp cut-off); inconclusive means no clear call, values can overlap the other calls; inactive means mostly above about 0.92. The list shows a part of the results.

Test: chemical genetic growth profiling, strain panel (AID 1159580);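 further: tested at 20 µM; growth read once vehicle control cultures reached saturation at 30 °C; 1 = growth at the plate median or of vehicle wells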
Details: S. cerevisiae deletion strains, growth OD

Measured: normalized growth

CCCCC(CC)CN=C(N)NC(N)=NCCCCCCN=C(N)NC(N)=NCC(CC)CCCC (stereo not drawn)
active: locus YAL021C, strain ccr4, stronger effect = lower value 0.063 | locus YAL026C, strain drs2, stronger effect = lower value 0.0642 | locus YAL030W, strain snc1, stronger effect = lower value 0.0574 | locus YBL061C, strain skt5, stronger effect = lower value 0.0589 | locus YBR009C, strain hhf1, stronger effect = lower value 0.0622 | locus YBR021W, strain FUR4, stronger effect = lower value 0.097 | locus YBR023C, strain chs3, stronger effect = lower value 0.064 | locus YBR171W, strain sec66, stronger effect = lower value 0.0773 | locus YBR229C, strain ROT2, stronger effect = lower value 0.056 | locus YBR231C, strain swc5, stronger effect = lower value 0.0612 | locus YBR279W, strain paf1, stronger effect = lower value 0.0581 | locus YCL011C, strain gbp2, stronger effect = lower value 0.0577 | locus YCL016C, strain dcc1, stronger effect = lower value 0.0603 | locus YCL029C, strain bik1, stronger effect = lower value 0.0601 | locus YCL069W, strain vba3, stronger effect = lower value 0.0617 | locus YCR088W, strain abp1, stronger effect = lower value 0.0627 | locus YDL005C, strain med2, stronger effect = lower value 0.0747 | locus YDL035C, strain GPR1, stronger effect = lower value 0.0524 | locus YDL040C, strain nat1, stronger effect = lower value 0.0565 | locus YDL074C, strain BRE1, stronger effect = lower value 0.0887 | locus YDL101C, strain DUN1, stronger effect = lower value 0.0654 | locus YDL134C, strain PPH21, stronger effect = lower value 0.0565 | locus YDL185W, strain tfp1, stronger effect = lower value 0.0566 | locus YDL192W, strain arf1, stronger effect = lower value 0.0604 | locus YDR001C, strain nth1, stronger effect = lower value 0.061 | locus YDR069C, strain doa4, stronger effect = lower value 0.0611 | locus YDR101C, strain arx1, stronger effect = lower value 0.0576 | locus YDR137W, strain rgp1, stronger effect = lower value 0.0839 | locus YDR159W, strain sac3, stronger effect = lower value 0.086 | locus YDR162C, strain NBP2, stronger effect = lower value 0.0531 | locus YDR195W, strain ref2 0.115 | locus YDR297W, strain sur2, stronger effect = lower value 0.0561 | locus YDR318W, strain mcm21, stronger effect = lower value 0.0605 | locus YDR334W, strain swr1, stronger effect = lower value 0.0645 | locus YDR335W, strain msn5, stronger effect = lower value 0.062 | locus YDR388W, stronger effect = lower value 0.0558 | locus YDR392W, strain spt3, stronger effect = lower value 0.0874 | locus YDR502C, strain sam2, stronger effect = lower value 0.0583 | locus YEL003W, strain gim4, stronger effect = lower value 0.054 | locus YEL037C, strain rad23, stronger effect = lower value 0.0582 | locus YEL061C, strain CIN8 (second series), stronger effect = lower value 0.06 | locus YEL061C, strain CIN8, stronger effect = lower value 0.0537 | locus YER015W, strain faa2, stronger effect = lower value 0.0615 | locus YER016W, strain bim1, stronger effect = lower value 0.0587 | locus YER110C, stronger effect = lower value 0.0718 | locus YER111C, strain swi4, stronger effect = lower value 0.0729 | locus YER155C, strain BEM2 (second series), stronger effect = lower value 0.09 | locus YER155C, strain BEM2, stronger effect = lower value 0.0673 | locus YER167W, strain BCK2, stronger effect = lower value 0.0573 | locus YFR010W, strain ubp6, stronger effect = lower value 0.0674 | locus YGL078C, strain dbp3, stronger effect = lower value 0.0573 | locus YGL086W, strain mad1, stronger effect = lower value 0.0562 | locus YGL167C, strain pmr1, stronger effect = lower value 0.071 | locus YGL173C, strain kem1, stronger effect = lower value 0.0685 | locus YGL227W, strain vid30, stronger effect = lower value 0.0653 | locus YGL240W, strain doc1, stronger effect = lower value 0.0743 | locus YGL248W, strain PDE1, stronger effect = lower value 0.0546 | locus YGL253W, strain hxk2, stronger effect = lower value 0.0547 | locus YGR078C, strain PAC10, stronger effect = lower value 0.0524 | locus YGR135W, strain pre9, stronger effect = lower value 0.0595 | locus YGR252W, strain gcn5, stronger effect = lower value 0.113 | locus YHR013C, strain ard1, stronger effect = lower value 0.109 | locus YHR027C, strain rpn1, stronger effect = lower value 0.0612 | locus YHR030C, strain SLT2, stronger effect = lower value 0.0544 and 0.0908 | locus YHR079C, strain IRE1 (second series), stronger effect = lower value 0.0569 | locus YHR079C, strain IRE1, stronger effect = lower value 0.106 | locus YHR094C, strain hxt1, stronger effect = lower value 0.0581 | locus YHR129C, strain ARP1, stronger effect = lower value 0.0586 | locus YHR142W, strain chs7, stronger effect = lower value 0.0728 | locus YHR200W, strain rpn10, stronger effect = lower value 0.0601 | locus YIL066C, strain RNR3, stronger effect = lower value 0.0539 | locus YIL073C, strain SPO22, stronger effect = lower value 0.104 | locus YIL125W, strain kgd1, stronger effect = lower value 0.0595 | locus YIR030C, strain dcg1, stronger effect = lower value 0.0594 | locus YJL092W, strain hpr5, stronger effect = lower value 0.0605 | locus YJL095W, strain BCK1 (second series), stronger effect = lower value 0.0569 | locus YJL095W, strain BCK1, stronger effect = lower value 0.0657 and 0.0991 | locus YJL115W, strain asf1, stronger effect = lower value 0.0737 | locus YJL129C, strain trk1, stronger effect = lower value 0.0818 | locus YJL134W, strain LCB3, stronger effect = lower value 0.0522 | locus YJL154C, strain vps35, stronger effect = lower value 0.0612 | locus YJL164C, strain tpk1, stronger effect = lower value 0.06 | locus YJL166W, strain qcr8, stronger effect = lower value 0.0603 | locus YJL168C, strain set2, stronger effect = lower value 0.0617 | locus YJL187C, strain SWE1 (second series), stronger effect = lower value 0.0584 | locus YJR043C, strain POL32, stronger effect = lower value 0.0684 | locus YJR066W, strain TOR1, stronger effect = lower value -0.00183 | locus YJR075W, strain HOC1, stronger effect = lower value 0.0661
